D2 ag-1: activates the human D2 dopamine receptor; P14416; HEK293 T-REx D2 cells, calcium flux agonist mode; activation, % at 2 µM; actives 0.53% (n = 340,000);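 active = activation over 3 SD above normal in the single-dose calcium agonist read, cut at about 30% in these data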; also: 0% is about no effect
Target sequence (P14416 whole entry, looked up): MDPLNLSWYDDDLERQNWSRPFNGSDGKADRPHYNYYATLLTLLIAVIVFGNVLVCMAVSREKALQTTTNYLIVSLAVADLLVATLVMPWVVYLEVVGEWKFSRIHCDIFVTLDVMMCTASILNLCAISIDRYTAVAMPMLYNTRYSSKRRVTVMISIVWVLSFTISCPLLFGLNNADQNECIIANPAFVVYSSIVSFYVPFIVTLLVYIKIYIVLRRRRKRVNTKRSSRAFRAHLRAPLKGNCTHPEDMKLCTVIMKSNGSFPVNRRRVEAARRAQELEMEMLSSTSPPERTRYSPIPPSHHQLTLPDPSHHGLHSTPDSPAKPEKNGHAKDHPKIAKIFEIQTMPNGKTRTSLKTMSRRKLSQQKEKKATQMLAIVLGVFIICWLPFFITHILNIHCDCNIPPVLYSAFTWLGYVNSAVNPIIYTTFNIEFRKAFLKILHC
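Agonism is scored from calcium flux in a force-coupled, inducible HEK293 cell line expressing D2, read kinetically for 180 s after compound addition against dopamine controls.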
LDHA inh: inhibitors of human lactate dehydrogenase A. P00338. purified LDHA, NADH/diaphorase-resazurin fluorescence; stronger effect = lower value. activity change, % (values are at about 110 or 230 µM). actives 0.15% (n = 480,000). AID 1347041; in the data active = activity change below about -30%; inconclusive = mostly about -25% to -30%;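 also: plate controls were DMSO wells for no effect and wells without enzyme for full effect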
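Enzyme activity of human lactate dehydrogenase 5 (2 nM; 0.06 mM NADH, 0.2 mM pyruvate, 5 min, RT) is measured via a resazurin/diaphorase fluorescence readout of residual NADH.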
D2 antagonist: antagonizes the human D2 dopamine receptor | inhibition, % at 10 µM | P14416 | actives 2% (n = 340,000) | AID 485344 | HEK293 TREx D2 cells, calcium flux, dopamine EC80; in the data active = inhibition above about 30%; inactive = below that, where a call was filed; also: 0% is about no effect
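Calcium mobilization kinetics were recorded at 1 s intervals in tetracycline-induced HEK293 T-REx D2 cells, first for 180 s after compound addition and then 180 s after EC80 dopamine.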
D2 PAM-1: D2 dopamine receptor (human) potentiation | AID 485347 | P14416 | potentiation, % at 10 µM | actives 0.34% (n = 340,000) | HEK293 T-REx D2, calcium flux, EC20 dopamine potentiation;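 active = potentiation over 3 SD above the plate norm, cut at about 30% in these data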; also: 0% is about no effect
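Potentiation of an EC20 dopamine calcium response is measured in a force-coupled, tetracycline-inducible Hek293 Trex D2 line. Compound-only kinetic reads over 180 s flag agonists before dopamine addition.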
D2 ag-2: activates the human D2 dopamine receptor; DiscoveRx PathHunter D2 beta-arrestin, luminescence, 90 min; 100% = 57 uM dopamine signal; P14416; actives 0.084% (n = 360,000); activation, % (concentration not given with the values); AID 624465; in the data active = activation above about 40%; inconclusive = between about 15% and that limit
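DiscoveRx PathHunter D2 beta-arrestin cells (2,100/well) attached overnight, then compound-stimulated 90 min at 37 C in HBSS/10 mM HEPES/0.1% Tween-20 buffer; beta-galactosidase complementation read by luminescence after 1 h at ambient temperature. Dopamine 57 uM final (EC100) as control.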
D2 PAM-2: positive allosteric modulators of human D2 dopamine receptor | actives 0.23% (n = 360,000) | P14416 | potentiation, % (concentration not given with the values) | DiscoveRx D2 beta-arrestin cells, luminescence, 90 min; 100% = 57 uM dopamine signal | AID 624464; in the data active = potentiation above about 50%; inconclusive = mostly about 30% to 49%
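PathHunter beta-arrestin assay in DiscoveRx D2 cells. Compounds were added with an EC20 of dopamine (50 nM final) for 90 min at 37 deg C. Luminescence was read 1 h after detection reagent, with 57 uM dopamine as the EC100 control.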
Starred values were filed as active, the others as inactive; ? = inconclusive; . = not tested or not shown. Hits are enriched below; roughly 2.1% of the tested compounds scored in any of these assays.

SMILES | D2 ag-1 | LDHA inh | D2 antagonist | D2 PAM-1 | D2 ag-2 | D2 PAM-2
COc1ccccc1N1CCN(C(=O)CCc2c[nH]c3ccccc23)CC1 | 0 | -2 | 45* | 5 | -5 | -1
COc1c2ccc(C(=O)NCc3cc(C(F)(F)F)cc(C(F)(F)F)c3)cc2nn1C | 0 | 1 | 41* | -9 | 0 | -9
C/C=C/Cn1c(SCC(N)=O)nc2c1c(=O)[nH]c(=O)n2C | . | -7 | . | . | . | .
N#Cc1ccc(NCCNc2cccc3ccccc23)nc1 | . | 74 | . | . | . | .
COc1ccc(N2CCN(CCC(N)=O)CC2)cc1 | 0 | -8 | -8 | -8 | 4 | -7
CC(=O)/C(=N\Nc1ccccc1)Oc1ccc([N+](=O)[O-])cc1 | 0 | -13 | 11 | 34* | 0 | 1
Cc1ccc(N2C(=O)c3cccc4c(N)ccc(c34)C2=O)c2cccnc12 | 84* | -5 | -13 | -13 | -1 | -8
Cc1nc(SCC(=O)Nc2cccc(C(=O)O)c2)n[nH]1 | 0 | 1 | 2 | 0 | -7 | -7
COC(=O)CCC(NC(=O)C12CC3CC(CC(C3)C1)C2)C(=O)OC (stereo not given) | . | -4 | . | . | . | .
Cc1cc(NC(=O)CCc2ccc(-c3ccccc3)o2)no1 | 0 | -3 | 33* | -16 | -6 | -19
CC(C)NC(=O)CN(Cc1ccc2c(c1)OCO2)C(=O)CCC(=O)Nc1ccccn1 | 0 | 1 | 43* | 9 | -1 | 1
COc1ccc(S(=O)(=O)Nc2nc3ccccc3nc2Nc2cccc(OC)c2)cc1 | . | 5 | . | . | . | .
COc1ccc(C2=Nn3c(nnc3-c3ccccc3OC)SC2)cc1OC | 0 | -6 | -4 | 37* | 1 | 4
C=CCC(NCc1ccccc1)c1ccco1 (stereo not given) | 0 | 1 | -13 | 41* | -3 | 2
COc1cc2c(cc1OC)CN(C(=O)c1ccc3nc[nH]c3c1)CC2 | 1 | -11 | 3 | -1 | 0 | 2
CCNC(=O)c1ccccc1SCC(=O)Nc1ccc(F)cc1 | 0 | -12 | 23 | 35* | -3 | -7
CCCCCCCCOC(=O)C1C(c2ccccc2)C(C(=O)O)C1c1ccccc1 (stereo not given) | . | 0 | . | . | . | .
O=c1[nH]c(-n2cccc2)c(-c2c(-c3ccccc3)[nH]c3[nH]c(=O)[nH]c(=O)c23)c(=O)[nH]1 | . | -1 | . | . | . | .
FC(F)(F)c1ccnc(N2CCN(Cc3cnc(-c4ccccc4)[nH]3)CC2)c1 | 0 | 1 | 90* | -24 | 1 | -20
Cn1cnc2c1c(=O)n(CC(=O)Nc1ccc(N3CCCCCC3)cc1)c(=O)n2C | . | 10 | . | . | . | .
COC(=O)CC(NC(=O)c1cc(C)nc2c1cnn2C(C)C)c1ccccc1Cl (stereo not given) | . | 10 | . | . | . | .
COC(=O)c1cc2c(=O)c3ccccc3oc2nc1/C=C/N(C)C | 40* | 2 | 8 | 13 | 6 | -1
O=C1OCCC1NCC(c1ccccc1)c1c[nH]c2ccccc12 (stereo not given) | . | 2 | . | . | . | .
O=[N+]([O-])c1ccc(C2Nc3cccc4cccc(c34)N2)cc1 | 1 | 24 | -19 | 4 | ? | 80*
COc1ccccc1N1CCN(Cc2cc3c(cc2[N+](=O)[O-])OCO3)CC1 | 0 | -15 | 52* | -17 | -6 | -3
SMILES | D2 ag-1 | LDHA inh | D2 antagonist | D2 PAM-1 | D2 ag-2 | D2 PAM-2
O=C(CSc1ccc2ccccc2c1)NCCc1ccc(O)c(O)c1 | 32* | 11 | 51* | -18 | 100* | ?
Cc1ccc(-c2cccc(N)c2)cc1 | . | 10 | . | . | . | .
Cc1[nH]c2ccccc2c1C(c1ccccc1I)c1c(C)[nH]c2ccccc12 | . | 12 | . | . | . | .
CCCc1nnc(NC(=O)C2CC(=O)N(CCc3ccc(F)cc3)C2)s1 (stereo not given) | 0 | -7 | -3 | -14 | -2 | -1
C/C(=N\Nc1ccc(Br)cc1)c1ccc([N+](=O)[O-])cc1 | . | 3 | . | . | . | .
O=[N+]([O-])c1ccc(C(O)CNC(=S)Nc2ccccc2)cc1 (stereo not given) | 2 | -14 | 4 | -3 | -3 | -7
C/C=C/C=C\C(=O)Nc1cccc(C2=NOC3(C2)C[C@H](C(N)=O)N(C(=O)CC#N)C3)c1 (stereo not given in full) | 0 | 2 | 33* | -3 | -6 | -4
COc1cc(-c2csc(NC3CC3)n2)cc(OC)c1OC | . | 3 | . | . | . | .
Nc1nnc(CC(=O)N/N=C/c2cc([N+](=O)[O-])cc(Br)c2O)s1 | 0 | -86* | -13 | 25 | -10 | -18
COc1ccc(OC)c(CN2CCN(Cc3cccc4ccccc34)CC2)c1 | -1 | ? | 71* | -31 | 11 | -12
Cc1nc2ccc(C(=O)OC(C)C(=O)NC3CCCCCC3)cc2nc1C (stereo not given) | . | 15 | . | . | . | .
CC1(C)CC(CCN2CCC(Cc3ccccc3)CC2)(c2cccc(C(F)(F)F)c2)CCO1 (stereo not given) | . | -15 | . | . | . | .
Cc1noc(C)c1COC(=O)CCOc1ccccc1 | 0 | -9 | -10 | -4 | -3 | -7
COc1ccc(-c2nc(C(=O)N3CCN(C(C#N)c4ccc(F)cc4)CC3)cs2)cc1OC (stereo not given) | . | -1 | . | . | . | .
CCCCOc1ccccc1Cn1c(=O)oc2ccc(C)cc21 | 1 | 2 | 31* | 7 | 1 | -4
C=CCNC(=O)c1cc(Cl)ccc1[N+](=O)[O-] | 1 | -4 | -3 | -4 | -1 | -32
CC(NC(=O)c1cccc(S(=O)(=O)Nc2ccc(F)cc2)c1)c1ccccc1 (stereo not given) | . | 3 | . | . | . | .
COC(=O)CC(NC(=O)c1ccco1)c1cccc2ccccc12 (stereo not given) | 0 | -7 | 8 | 10 | -1 | -10

High-throughput results deposited in PubChem by National Center for Advancing Translational Sciences (NCATS).
